Over roughly 8,300 sequences, “log2 fold change of degron read counts, EGFP-low vs EGFP+ sorted cells (limma voom), compound-induced degradation” has its median near -1.1; the highest 2% begin near 3.2. The sample holds the highest values, similar sequences and a random draw of the others, so the mix is not that of the screen.
B1: 46F_47T_49N_50Q_52G_53H_54I_55F_67L_, Q9UKT9 (peptide)
chain: FTCNQCGHIFTQKGNLLRHIKL
B2: 46L_47F_49N_50Q_52G_53F_54T_55C_67L_, Q9UKT9 (peptide)
chain: LFCNQCGFTCTQKGNLLRHIKL
B3: 46F_47A_49N_50I_52G_53A_54W_55F_67L_, Q9UKT9 (peptide)
chain: FACNICGAWFTQKGNLLRHIKL
B4: 46F_47E_49N_50Q_52G_53R_54S_55F_67L_, Q9UKT9 (peptide)
chain: FECNQCGRSFTQKGNLLRHIKL
B5: 46L_47M_49N_50Q_52G_53F_54P_55C_67L_, Q9UKT9 (peptide)
chain: LMCNQCGFPCTQKGNLLRHIKL
B6: 46F_47E_49E_50I_52G_53H_54S_55F_67L_, Q9UKT9 (peptide)
chain: FECEICGHSFTQKGNLLRHIKL
B7: 46F_47S_49D_50V_52G_53A_54V_55F_67L_, Q9UKT9 (peptide)
chain: FSCDVCGAVFTQKGNLLRHIKL
B8: 46F_47S_49P_50I_52G_53R_54V_55F_67L_, Q9UKT9 (peptide)
chain: FSCPICGRVFTQKGNLLRHIKL
B9: 46F_47M_49E_50I_52G_53H_54F_55F_67L_, Q9UKT9 (peptide)
chain: FMCEICGHFFTQKGNLLRHIKL
B10: 46F_47D_49E_50I_52G_53A_54L_55F_67L_, Q9UKT9 (peptide)
chain: FDCEICGALFTQKGNLLRHIKL
B11: 46F_47Q_49E_50I_52G_53A_54L_55F_67L_, Q9UKT9 (peptide)
chain: FQCEICGALFTQKGNLLRHIKL
B12: 46F_47F_49E_50I_52G_53A_54L_55F_67L_, Q9UKT9 (peptide)
chain: FFCEICGALFTQKGNLLRHIKL
B13: 46F_47A_49E_50I_52G_53A_54L_55F_67L_, Q9UKT9 (peptide)
chain: FACEICGALFTQKGNLLRHIKL
B14: 46F_47L_49E_50I_52G_53A_54L_55F_67L_, Q9UKT9 (peptide)
chain: FLCEICGALFTQKGNLLRHIKL
B15: 46F_47Y_49E_50I_52G_53A_54L_55F_67L_, Q9UKT9 (peptide)
chain: FYCEICGALFTQKGNLLRHIKL
B16: 46F_47G_49E_50Q_52G_53A_54K_55F_67L_, Q9UKT9 (peptide)
chain: FGCEQCGAKFTQKGNLLRHIKL
B17: 46F_47L_49P_50V_52G_53A_54E_55F_67L_, Q9UKT9 (peptide)
chain: FLCPVCGAEFTQKGNLLRHIKL
B18: 46F_47C_49P_50Q_52G_53A_54N_55F_67L_, Q9UKT9 (peptide)
chain: FCCPQCGANFTQKGNLLRHIKL
B19: 46F_47M_49N_50Q_52G_53H_54W_55F_67L_, Q9UKT9 (peptide)
chain: FMCNQCGHWFTQKGNLLRHIKL
B20: 46F_47D_49N_50Q_52G_53A_54N_55F_67L_, Q9UKT9 (peptide)
chain: FDCNQCGANFTQKGNLLRHIKL
B21: 46F_47S_49E_50I_52G_53A_54L_55F_67L_, Q9UKT9 (peptide)
chain: FSCEICGALFTQKGNLLRHIKL
B22: 46F_47S_49E_50I_52G_53A_54R_55F_67L_, Q9UKT9 (peptide)
chain: FSCEICGARFTQKGNLLRHIKL
B23: 46F_47K_49E_50I_52G_53A_54R_55F_67L_, Q9UKT9 (peptide)
chain: FKCEICGARFTQKGNLLRHIKL
B24: 46F_47C_49E_50I_52G_53A_54R_55F_67L_, Q9UKT9 (peptide)
chain: FCCEICGARFTQKGNLLRHIKL
B25: 46F_47N_49E_50I_52G_53A_54R_55F_67L_, Q9UKT9 (peptide)
chain: FNCEICGARFTQKGNLLRHIKL
B26: 46F_47G_49E_50I_52G_53A_54R_55F_67L_, Q9UKT9 (peptide)
chain: FGCEICGARFTQKGNLLRHIKL
B27: 46F_47D_49P_50I_52G_53R_54E_55F_67L_, Q9UKT9 (peptide)
chain: FDCPICGREFTQKGNLLRHIKL
B28: 46F_47Q_49P_50I_52G_53H_54K_55F_67L_, Q9UKT9 (peptide)
chain: FQCPICGHKFTQKGNLLRHIKL

Target: T1, CRBN, Q96SW2
T1 chain: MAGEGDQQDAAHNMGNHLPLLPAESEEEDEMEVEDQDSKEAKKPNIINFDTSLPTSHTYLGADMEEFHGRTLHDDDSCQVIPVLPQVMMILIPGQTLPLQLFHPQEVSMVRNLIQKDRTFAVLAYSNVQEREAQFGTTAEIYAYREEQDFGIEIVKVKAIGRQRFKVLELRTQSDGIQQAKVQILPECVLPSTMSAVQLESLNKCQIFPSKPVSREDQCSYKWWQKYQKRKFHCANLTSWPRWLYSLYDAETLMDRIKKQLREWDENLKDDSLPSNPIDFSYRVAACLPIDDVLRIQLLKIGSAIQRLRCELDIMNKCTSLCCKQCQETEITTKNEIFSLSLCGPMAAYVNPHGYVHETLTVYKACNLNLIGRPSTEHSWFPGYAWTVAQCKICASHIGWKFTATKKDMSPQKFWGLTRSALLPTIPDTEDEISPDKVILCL
Test: log2 fold change of degron read counts, EGFP-low vs EGFP+ sorted cells (limma voom), compound-induced degradation; higher = more compound-induced degradation of the degron-EGFP fusion; degrons are variants of IKZF1/3 zinc finger 2; compound dose not given here
Settings: Jurkat, 18 h
Method: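 Pooled library of 8380 IKZF3 ZF2 degron mutants (positions 146-167 varied within the IKZF3 130-189 degron; only the varied core is printed, flanks not printed) fused to EGFP with IRES-mCherry, lentivirally expressed in Jurkat cells. mCherry+ cells were treated with one IMiD compound for 18 h (dose not stated) and FACS-sorted into EGFP-low and EGFP+ populations. Degron sequences were counted by NGS, and log2FC (EGFP-low vs EGFP+) was estimated by limma voom over 3 biological replicates.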

[1] = compound: compound 19 (5-tert-butyl-thalidomide)
[2] = compound: compound 22 (5-morpholino-thalidomide)
[3] = compound: compound 33 (diphenyl IMiD analogue)
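Further: pooled lentiviral library of zinc finger degron-EGFP fusions in mCherry-positive Jurkat cells, FACS-sorted after compound exposure, with degron abundance counted by next-generation sequencing.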

Row | Sequence | log2 fold change of degron read counts [1] | log2 fold change of degron read counts [2] | log2 fold change of degron read counts [3] | log2 fold change of degron read counts (compound: thalidomide)
1 | B1 | -3.22 | -3.78 | -2.72 | -3.39
2 | B2 | -0.962 | -0.778 | -1.34 | -1.55
3 | B3 | -0.878 | -0.37 | -0.973 | -1.22
4 | B4 | -2.91 | -4.04 | -3.77 | -2.98
5 | B5 | -2.18 | -2.49 | -1.64 | -1.76
6 | B6 | -3.4 | -3.98 | -3.41 | -3.14
7 | B7 | -0.211 | -0.318 | 1.04 | -0.804
8 | B8 | -0.277 | -0.0789 | 1.53 | 0.556
9 | B9 | -3.03 | -3.09 | -2.32 | -3.02
10 | B10 | -0.733 | -1.67 | 0.189 | -0.124
11 | B11 | -1.22 | 1.46 | 1.74 | 3.53
12 | B12 | 3.18 | 2.91 | 1.74 | 0.646
13 | B13 | 2.71 | 0.321 | 0.174 | -0.494
14 | B14 | -0.92 | -1.27 | 0.77 | 1.46
15 | B15 | 3.29 | 3.38 | 2.38 | 0.365
16 | B16 | 0.32 | -2.26 | -2.15 | -0.779
17 | B17 | -0.14 | -1.09 | 1.21 | 1.24
18 | B18 | -0.811 | -1.28 | 0.128 | -0.853
19 | B19 | -2.24 | -2.49 | -2.26 | -2.73
20 | B20 | -2.41 | -2.24 | -2.07 | -2.31
21 | B21 | 0.851 | 0.0276 | 2.41 | -0.115
22 | B22 | 3.25 | 2.89 | 0.489 | 2.12
23 | B23 | -1.5 | -3.6 | -3.25 | -1.17
24 | B24 | 3.25 | 3.01 | 1.66 | 3.08
25 | B25 | 2.49 | 0.909 | -0.686 | 0.645
26 | B26 | 3.15 | 2.26 | -0.576 | 1.48
27 | B27 | -1.43 | -1.65 | -0.206 | 0.273
28 | B28 | -1.95 | -1.73 | -1.82 | 0.342

From the supplement of paper PMC12645437, “Orthogonal IMiD-Degron Pairs Induce Selective Protein Degradation in Cells” (ACS Chemical Biology, 2025)
